Over roughly 33,000 sequences, “E-score (-0.5 to 0.5)” has its median near -0.015; the highest 2% begin near 0.3. The full list was thinned out, with the highest values kept by preference.
These sequences were tested against T1, Abf1 (UniProt P14164) (assay: PBM E-score (8-mer binding enrichment) (E-score (-0.5 to 0.5)); higher = stronger / more preferred TF binding). Settings: protein concentration: 200 nM; construct: GST-full length.
T1 sequence: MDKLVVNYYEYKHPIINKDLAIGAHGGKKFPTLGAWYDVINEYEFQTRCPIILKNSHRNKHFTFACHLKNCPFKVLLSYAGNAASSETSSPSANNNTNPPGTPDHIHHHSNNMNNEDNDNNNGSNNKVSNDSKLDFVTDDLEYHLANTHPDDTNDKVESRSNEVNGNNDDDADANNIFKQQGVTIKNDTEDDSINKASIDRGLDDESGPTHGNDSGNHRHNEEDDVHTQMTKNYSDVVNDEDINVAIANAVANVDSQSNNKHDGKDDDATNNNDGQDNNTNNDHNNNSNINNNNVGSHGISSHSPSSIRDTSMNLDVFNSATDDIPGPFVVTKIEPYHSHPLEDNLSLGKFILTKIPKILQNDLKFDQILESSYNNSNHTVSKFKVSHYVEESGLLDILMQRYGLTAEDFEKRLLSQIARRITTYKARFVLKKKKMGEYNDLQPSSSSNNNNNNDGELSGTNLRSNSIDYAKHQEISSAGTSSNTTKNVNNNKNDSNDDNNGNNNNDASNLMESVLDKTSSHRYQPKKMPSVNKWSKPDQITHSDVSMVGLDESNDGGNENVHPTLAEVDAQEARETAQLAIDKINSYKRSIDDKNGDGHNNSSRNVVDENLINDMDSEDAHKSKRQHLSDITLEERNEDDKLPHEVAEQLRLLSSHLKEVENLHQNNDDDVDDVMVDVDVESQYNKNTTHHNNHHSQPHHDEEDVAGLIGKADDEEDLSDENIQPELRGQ
Summary of the method: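 Universal all-10-mer Agilent arrays, double-stranded by primer extension on fresh or once-stripped slides, were probed with about 100-200 nM GST-tagged yeast transcription factors made by PURExpress. Fluorescent anti-GST detected bound protein, and masliner normalised the scans. E-scores from the Universal PBM Analysis Suite were given to each ungapped eight-base word pooled with its reverse complement.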

| Sequence | PBM E-score |
| --- | --- |
| AGTGTCAC | 0.174 |
| AGGACCCC | -0.0335 |
| CAGTAGGA | -0.109 |
| ATATCGTA | 0.203 |
| AATTTCAT | 0.134 |
| CAGCAGAG | -0.263 |
| ATTTATCG | 0.222 |
| AATACGAT | 0.276 |
| TAATTGGA | 0.141 |
| CGCCCGCG | -0.0644 |
| AATGCCAG | -0.155 |
| CCAGGATA | 0.126 |
| ATACTTAG | -0.0263 |
| GAAACGAC | 0.153 |
| GGTCGCCA | -0.074 |
| CGGAAAGA | -0.131 |
| ACGTAAAT | 0.113 |
| AACGTGAT | 0.327 |
| AGGACATG | -0.0301 |
| ACTAGAAA | -0.0186 |
| ACGACTAA | 0.0761 |
| ATTACGGG | -0.0226 |

| Sequence | PBM E-score |
| --- | --- |
| AGGTGATC | 0.276 |
| ATATCGTG | 0.318 |
| ATCATCAA | 0.26 |
| AGTTGTGC | -0.108 |
| GAATGTCA | 0.278 |
| CGTCATTA | 0.327 |
| ACGAAAAA | 0.216 |
| CGACAAAC | 0.167 |
| GCCGTAAC | 0.211 |
| AGATATCC | 0.232 |
| GACTGTGC | 0.0177 |
| AGTCATTA | 0.037 |
| CGTACATA | 0.364 |
| ATCACTCA | 0.369 |
| AGTTCGTC | 0.164 |
| CGTATGAG | 0.189 |
| ATATACCG | 0.268 |
| AGTTATAT | 0.16 |
| GCGTACAA | 0.197 |
| CCGTACAA | 0.432 |
| AATGATAT | 0.436 |
| GGGTGACC | 0.188 |

| Sequence | PBM E-score |
| --- | --- |
| GGATATAC | -0.053 |
| CGAGGTTA | -0.00406 |
| ATTACGAA | 0.281 |
| CCGGGTTC | -0.167 |
| TGACGACA | 0.361 |
| CATCAGAC | -0.02 |
| AAATCATC | 0.278 |
| AATTCTCG | 0.162 |
| ATGAGCGC | 0.0585 |
| TAATGACA | 0.376 |
| GATGATAC | 0.297 |
| CAACTGGA | -0.182 |
| GATCACTA | 0.389 |
| GAGACGAA | 0.0822 |
| CGATTCAC | 0.192 |
| GCATCCGA | -0.146 |
| AATCGTAT | 0.297 |
| AGTGTCAT | 0.21 |
| GGTCGACA | -0.106 |
| CGTTCGTA | 0.345 |
| CATCGTCA | 0.297 |
| CTCACTTA | 0.14 |

| Sequence | PBM E-score |
| --- | --- |
| CACGCAGC | 0.00826 |
| CCAGACAG | -0.2 |
| AGATCAAT | 0.12 |
| GAGATCAA | 0.109 |
| AGACGACC | 0.0722 |
| AGTATGAA | 0.135 |
| AAGAATGA | 0.293 |
| CCAGGGTC | -0.217 |
| ACTGAAGT | -0.0998 |
| ACCTCATA | 0.195 |
| AGATACGA | 0.223 |
| GTTACTCA | 0.0462 |
| TCGCACAA | 0.167 |
| CGGGCGCC | -0.053 |
| CAAGCCCG | -0.172 |
| TCTACGAA | 0.301 |
| GCGAGAAC | -0.095 |
| GTTGACAA | 0.16 |
| ATCATTCG | 0.332 |
| GAACGATC | 0.298 |

From the supplement of paper PMC3334620
